According to PubChem BioAssay (NCI):
About 83,000 compounds went through this panel and 20% of them were active in at least one assay; those are over-represented in the sample as a whole.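 For each line, cells grew in 96-well plates with the test compound present at a single concentration for 48 hours.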 A number with no mark means an inactive call. The source made the active and inactive calls. How the source made its calls: active means growth percent below 10; inactive means the rest.

Legend:
Experiment in all cases: NCI-60 one-dose screen, 48 h (100 = growth as untreated, 0 = no growth, -100 = all killed)
Details in all cases: 10 µM unless noted
SR leukemia = tested on: SR leukemia
RPMI-8226 leukemia = tested on: RPMI-8226 leukemia
OVCAR-8 ovarian = tested on: OVCAR-8 ovarian
OVCAR-5 ovarian = tested on: OVCAR-5 ovarian
OVCAR-4 ovarian = tested on: OVCAR-4 ovarian
SK-OV-3 ovarian = tested on: SK-OV-3 ovarian
IGROV1 ovarian = tested on: IGROV1 ovarian
OVCAR-3 ovarian = tested on: OVCAR-3 ovarian
HS 578T breast = tested on: HS 578T breast
NCI/ADR-RES ovarian = tested on: NCI/ADR-RES ovarian

| Structure (SMILES) | growth (SR leukemia) | growth (RPMI-8226 leukemia) | growth (OVCAR-8 ovarian) | growth (OVCAR-5 ovarian) | growth (OVCAR-4 ovarian) | growth (SK-OV-3 ovarian) | growth (IGROV1 ovarian) | growth (OVCAR-3 ovarian) | growth (HS 578T breast) | growth (NCI/ADR-RES ovarian) |
| --- | --- | --- | --- | --- | --- | --- | --- | --- | --- | --- |
| Cn1c(N2NC(=O)C(N=Nc3ccc(S(N)(=O)=O)cc3)C2=O)nc(-c2ccco2)c(C#N)c1=O (stereo not given) | 1.63% (active) | 3.99% (active) | 90.2% | 115% | 59.2% | 102% | 30.7% | 72.7% | 104% | 93% |
| Nc1n[nH]c2cccc(C#Cc3cccc(C(=O)Nc4cc(CN5CCOCC5)cc(C(F)(F)F)c4)c3)c12 | 35.6% | 12.9% | 28.9% | 34.3% | 33.1% | 82.9% | 7.98% (active) | 46.7% | 10.2% | 42.1% |
| O=C(NCCc1ccccc1)Nc1ccc2cc3ccc(NC(=O)NCCc4ccccc4)cc3nc2c1 | -30.2% (active) | 49.1% | 23.8% | 50.6% | 62.6% | 41.4% | 48.2% | 19.2% | -26.2% (active) | 105% |
| C=C(CBr)[C@@H]1CC[C@]2(COC(C)=O)CC[C@]3(C)[C@H](CC[C@@H]4[C@@]5(C)CCCNC(C)(C)[C@@H]5CC[C@]43C)[C@@H]12 | 10% | 7.96% (active) | 40.4% | 87.3% | 50.8% | 72.5% | 60.1% | 33.7% | 73.7% | 48.9% |
| Cc1cccc(NC(=O)Nc2ccc(-n3cnc4cc(-c5ccc(O)cc5)ccc43)cc2)c1 | 19.7% | 12.4% | 17.6% | 76.8% | 27.4% | 60.3% | 33.2% | 20.4% | 82% | 39.5% |
| NS(=O)(=O)c1ccc(CCN2C(=O)C3C(C2=O)C2(Cl)C(Cl)=C(Cl)C3(Cl)C2(Cl)Cl)cc1 (stereo not given) | 98.1% | 53% | 107% | 98.2% | 96.2% | 115% | 97.3% | 108% | 96.8% | 98.7% |
| NNC(=O)c1ccc(-n2nc(-c3ccccc3)c3ccccc32)cc1 | 83.5% | 86.4% | 77% | 93.8% | 23.9% | 98.9% | 73.7% | 8.87% (active) | 73% | 91.5% |
| CCCCCCCCOc1ccc(/C=N/Nc2cc(C)nc3ccc(Br)cc23)cc1 | -14.3% (active) | 36.6% | 46.4% | 101% | -1.74% (active) | 104% | 62.5% | 67.1% | 64.1% | 65.1% |
| CC(C)(C)c1ccc(NS(=O)(=O)c2ccc3nc(NC(=O)c4cnccn4)[nH]c3c2)cc1 | 4.26% (active) | 24.3% | 45.6% | 57% | 37% | 53.5% | 37.4% | -12.3% (active) | -1.91% (active) | 30.6% |
| CNC(=O)c1cccc(Cn2nc(C)c(NC(=O)c3ccc(COc4ccc(C(F)(F)F)cc4C)cc3)c2C)c1 | 23.3% | 27.3% | 33.9% | 100% | 29.6% | 70.9% | 63.8% | 34% | 84.9% | 35.4% |
| CC(=O)c1ccc(NS(=O)(=O)c2cccc(C(=O)Nc3ccc(Br)cc3)c2)cc1 | 87.8% [25 µM] | 22% [25 µM] | 67.3% [25 µM] | 89.2% [25 µM] | 63.6% [25 µM] | 66.5% [25 µM] | 73.7% [25 µM] | 70.9% [25 µM] | 79.7% [25 µM] | 48% [25 µM] |
| CC1(C)c2[nH]c3ccccc3c2C[C@]2(C)[C@H]3C(=O)C=C4[C@@H]5C[C@@](C)(C(N)=O)CC[C@]5(C)CC[C@@]4(C)[C@]3(C)CC[C@@H]12 | 45.8% | 42.3% | 75.1% | 93.3% | 54.4% | 71.3% | 84.4% | 69.9% | 71.4% | 71.2% |
| CCOC(=O)c1cc(C(=O)c2ccc(OC)c(OC)c2)n2c1ccc1ccccc12 | 86.5% | 80% | 94.7% | 104% | 91.9% | 93% | 58.6% | 99.6% | 93.8% | 91.5% |
| COc1cc2nc(-c3ccc(Cl)cc3)cc(OCCCN3CCC(O)CC3)c2cc1OC | 15.9% | 23.2% | 42.9% | 45.8% | 68.7% | 74.3% | 33.2% | 71.7% | 66.9% | 44.6% |
| CCC(=O)Oc1ccc(/C(=C(\C)c2ccccc2)c2ccc(OCCN3CCCCC3)cc2)cc1 | 20.3% | 62.9% | 81.6% | 90.9% | 80.6% | 75.5% | 93.8% | 84.3% | 72.9% | 74.8% |
| C=C1C(=O)O[C@H]2[C@H]1CC/C(COC(=O)NCC(C)c1ccc(CC(C)C)cc1)=C\CC[C@@]1(C)O[C@@H]21 (stereo not given in full) | -2.59% (active) | -35.7% (active) | -51% (active) | 62.4% | -43.8% (active) | 100% | -69.5% (active) | -85.5% (active) | 16% | 28.6% |
| Cn1nc(CC#N)c2c(=N)n(N)cnc21 | 93.4% | 117% | 104% | 93.5% | 114% | 99.8% | 103% | 112% | 114% | 113% |
| O=C(Cn1c(C(=O)c2ccccc2)nc2ccccc21)c1ccc(F)cc1 | 25.4% | 28.7% | 79.7% | 84.2% | 58.4% | 110% | 41.1% | 67.2% | 56.2% | 16.1% |
| O=C(/C=C(O)/C=C/c1ccc(SC(F)(F)F)cc1)/C=C/c1ccc(SC(F)(F)F)cc1 | 40.8% | 38.9% | 96% | 118% | 97.3% | 119% | 80.6% | 88% | 98.2% | 104% |
| CCc1c2c(nc3ccc(OCc4ccc(B(O)O)cc4)cc13)-c1cc3c(c(=O)n1C2)COC(=O)[C@]3(O)CC | -2.77% (active) | 6.35% (active) | 6.94% (active) | 11.5% | 24.2% | -4.91% (active) | 17.6% | 6.75% (active) | 36.7% | -0.104% (active) |
| OC(c1cccc(C(F)(F)F)c1)c1cnccc1NC1CCCCC1 (stereo not given) | 51.6% | 29.9% | 86.9% | 95.3% | 74.7% | 95.9% | 76.3% | 81.1% | 80.6% | 79.1% |
| CCN(CC)CC[n+]1cc2cc(OC)c(OC)cc2c2ccc3cc4c(cc3c21)OCO4 | -11.3% (active) | -32.7% (active) | -82.8% (active) | 6.85% (active) | 1.21% (active) | -10.7% (active) | -44.1% (active) | 13.4% | -4.12% (active) | 70.5% |
| O=C1c2c(c3c4cccc(F)c4[nH]c3c3ccc4ccccc4c23)C(=O)N1O | 7.28% (active) | 0.257% (active) | 42.2% | 103% | 56.6% | 75.5% | 35.2% | 36% | 62.1% | 64.2% |
| COc1ccc(/C=C/c2nc(Nc3cccc(NC(C)=O)c3)c3ccccc3n2)cc1 | 64.7% | 89.3% | 84.5% | 86.8% | 104% | 99.5% | 99.7% | 97.7% | 89.1% | 90% |
| O=C(Nc1ccc(NC(=O)c2cc(=O)[nH]c3ccccc23)cc1)Nc1cccc(Cl)c1 | 36.2% | 96.3% | 85.9% | 87.9% | 78.8% | 74.8% | 69% | 89.2% | 93.5% | 94.9% |
| CCOC(=O)c1cc(C(=O)c2cc(OC)cc(OC)c2)n2ccc3ccccc3c12 | 116% | 108% | 89.9% | 98% | 88.8% | 98.2% | 102% | 112% | 82.5% | 92.8% |
